Measured values published in PubChem BioAssay AID720504 (National Center for Advancing Translational Sciences (NCATS), 2013).
About 10,000 (2.8%) of roughly 360,000 compounds were called active. Another 4% or so got no clear call; they are omitted. This is one part of a sample in which actives are shown more often than they occur. A number with no mark means an inactive call. Calls follow the shape of the dose curve; as a rule, active = well fitted inhibition curve with a large enough effect; inconclusive = small, poorly fitted or top-dose-only effect; inactive = flat fitted curve, though single readings scatter.

target: Serine/threonine-protein kinase PLK1 (Homo sapiens) (UniProt P53350); assay: qHTS for Inhibitors of PLK1-PDB (polo-like kinase 1 - polo-box domain): Primary Screen; details: Plk1 PBD binding of FITC phosphopeptide, fluorescence polarization; also: nearly all actives have a fitted effect of over 65% in size; as to max response, negative = inhibition: series mostly up to about 57 µM
% is scaled to controls: 0 for no effect and ±100 for the full control effect; potency is read from the fitted curve at half-maximal effect.

Serine/threonine-protein kinase PLK1 (Homo sapiens), sequence (P53350 whole entry, looked up, the tested form may be a part): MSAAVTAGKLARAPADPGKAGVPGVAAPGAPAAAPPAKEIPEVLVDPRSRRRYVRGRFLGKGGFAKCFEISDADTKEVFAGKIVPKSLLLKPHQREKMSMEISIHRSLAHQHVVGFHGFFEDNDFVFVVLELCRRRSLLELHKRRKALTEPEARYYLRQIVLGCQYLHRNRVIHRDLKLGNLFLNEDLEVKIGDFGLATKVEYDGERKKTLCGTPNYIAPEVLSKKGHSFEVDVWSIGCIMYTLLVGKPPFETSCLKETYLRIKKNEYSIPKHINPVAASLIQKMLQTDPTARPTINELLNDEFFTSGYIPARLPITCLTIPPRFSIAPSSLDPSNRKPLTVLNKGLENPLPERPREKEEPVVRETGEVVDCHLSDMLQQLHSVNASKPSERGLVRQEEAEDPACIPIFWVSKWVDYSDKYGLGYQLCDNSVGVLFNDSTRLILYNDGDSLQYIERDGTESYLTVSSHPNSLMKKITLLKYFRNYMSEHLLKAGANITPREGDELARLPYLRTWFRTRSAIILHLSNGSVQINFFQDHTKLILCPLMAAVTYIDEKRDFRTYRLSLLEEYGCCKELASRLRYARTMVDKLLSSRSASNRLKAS

Point of comparison: `CCCCc1nnc(NC(=O)CSc2nc(C)cc(=O)[nH]2)s1`, max response, negative = inhibition -4.5%. Against it:
- CN(C)CCNC(=O)c1cccc(-c2cnc3c(NC=O)cc(-c4cccc(C(F)(F)F)c4)cn23)c1 — lower, -13.6%
- CC(C)(C)OC(=O)N1CCN(C(=O)c2[nH]c(C(F)(F)F)nc2-c2ccccc2)CC1 — higher, 1.58%
- COC(=O)C1=C(C)N(C)C(=S)NC1c1ccccc1 (stereo not drawn) — lower, -7.92%
- CCOC(=O)c1cnc(SCC(=O)Nc2cccc(OC)c2)nc1N — lower, -5.18%
- CCOC(=O)C(C)n1cnc2c(nnn2-c2cccc(OC)c2)c1=O (stereo not drawn) — higher, 1.99%
- COC(=O)c1sc(N2CCN(Cc3ccccc3)CC2)nc1N — higher, -4.47%
- CC1(C)OC(=O)C2=C(C[C@@H](C3CC3)O[C@H]2CCc2cccc(Cl)c2)O1 — higher, 4.74%
- COc1ccc(C(C#N)=C2C=CC(=NO)c3ccccc32)cc1 — higher, -0.254%
- COc1ccccc1NC(=O)C(CC(=O)O)Cc1cc(C)cc(C)c1 (stereo not drawn) — lower, -4.75%
- Cn1c(Nc2ccc(F)cc2)nc2cc(-c3ccsc3)sc2c1=O — lower, -9.36%
- CCn1c(CSc2ncccn2)nnc1SCC(=O)N1c2ccccc2CC1C (stereo not drawn) — lower, -13%
- CC1Cc2ccccc2N1C(=O)CSc1nnc(-c2ccc(S(=O)(=O)N3CCCC3)cc2)n1C (stereo not drawn) — lower, -7.29%
- Cc1ccc(Cn2cc(CN3CC(N4CCN(C)CC4)CS3(=O)=O)nn2)cc1 (stereo not drawn) — higher, -1.82%
- O=C1[C@H]2[C@@H](c3ccc(C(F)(F)F)cc3)N[C@]3(CCCN(Cc4ccc(Br)cc4)C3=O)[C@H]2C(=O)N1Cc1ccccc1 — higher, 8.62%
- CC(C)C1CC2=C(C(=O)OC(C)(C)O2)C(c2ccc(F)cc2)O1 (stereo not drawn) — higher, 2.13%
- O=C(O)C(=Cc1ccc([N+](=O)[O-])cc1)CCc1ccccc1 — lower, -6.74%
- CNC(=S)Nc1ccc([N+](=O)[O-])cc1 — lower, -17.5%
- CC(=O)OC[C@@H]1CN(Cc2ccccc2)C[C@H](n2cnc3c(NCc4ccco4)ncnc32)O1 — higher, 1.29%
- CCN1C(=O)[C@@H]2[C@@H]3CN(S(=O)(=O)c4ccccc4C)[C@@H](c4ccc(Cl)cc4)[C@@H]3C(=O)C[C@@H]2C1=O — higher, -4.29%
- Cc1ccc(S(=O)(=O)NCCSc2ccccc2)cc1[N+](=O)[O-] — higher, 1.72%
- Cc1cccc(CN2CCN(C3CN(Cc4cn(Cc5cc(C)cc(C)c5)nn4)S(=O)(=O)C3)CC2)c1 (stereo not drawn) — higher, -3.6%
- COc1ccc(S(=O)(=O)N(C)C[C@H]2OCc3cnnn3CCCC(=O)N([C@H](C)CO)C[C@H]2C)cc1 — lower, -13.3%
- CC(=O)Nc1cccc(/C(C)=N/NC(=O)c2c(-c3ccccc3Cl)noc2C)c1 — lower, -10.9%
- Cc1ccccc1NC(=O)c1cc(S(=O)(=O)Nc2cccc(C(=O)O)c2)ccc1Cl — higher, 4.03%
- CCOC(=O)[C@]12CCCC=C1N(CCC1=CCCCC1)C(=O)[C@H](CC(=O)N1CCSCC1)C2 — higher, 1.28%
- COC(=O)c1ccc2nc(-c3ccc(OC)c(OC)c3)c(Cc3ccccc3)n2c1 — lower, -13.8%
- CN(C(=O)c1ccccn1)c1nnc(-c2ccccn2)s1 — higher, 1.77%
- CCN(CC)C(=O)c1sc2nc(-c3ccccc3)ccc2c1N — lower, -8.25%
- O=C(NC(c1ccc(Cl)cc1)c1cnccn1)C1CCN(Cc2ccc(Cl)cc2)CC1 (stereo not drawn) — higher, 2.32%
- Clc1cccc(Cc2c(-c3cccc(Cl)c3)nc3ccc(Cl)cn23)c1 — lower, -13.7%
- O=C(COc1ccc(Cl)cc1[N+](=O)[O-])N1CCCCC1 — lower, -4.72%
- CSc1ccccc1NC(=O)CN(C)CC(=O)Nc1ccc(Cl)cc1[N+](=O)[O-] — lower, -4.66%
- CCOC(=O)c1c(NC(=S)SC)sc(C(=O)N2CCc3ccccc3C2)c1C — lower, -5.18%
- CC(=O)NC(c1ccccc1)c1nc(-c2ccccc2C)cs1 (stereo not drawn) — lower, -5.3%
- COCC1CCCCN1C(=O)c1cc(COc2ccc(C)c(C)c2)on1 (stereo not drawn) — higher, 3.28%
- CCOc1ccc(S(=O)(=O)N2CCN(C(=S)NCC3CCCO3)CC2)cc1 (stereo not drawn) — higher, 1.52%
- CCOc1ccc(NS(=O)(=O)c2ccc(C(=O)NCC3CCCO3)cc2)cc1 (stereo not drawn) — higher, 1.53%
- Cc1ccccc1-c1n[nH]c(=S)n1/N=C/c1ccc(-c2ccccc2Br)o1 — lower, -17.2%
- CN(Cc1ccccc1F)c1cc2c(c3c1ccn3C)C1CCC2O1 (stereo not drawn) — higher, -4.37%
- O=C1OCCOC2CCCc3oc(-c4ccccc4)c1c32 (stereo not drawn) — higher, -1.47%
- CCN(CC)CCN(C)C(c1ccnc2ccccc12)c1nnnn1-c1ccc2c(c1)OCCO2 (stereo not drawn) — lower, -13.1%
- O=C1/C(=C/c2ccc(F)cc2)SC(=S)N1CCCC(=O)N1CCCCC1CCO (stereo not drawn) — lower, -15.9%
- COc1ccc(/C=C2\SC(=S)N(CCC(=O)N3CCOCC3)C2=O)cc1OC — lower, -7.23%
- CCCCC[C@H](C)N1C[C@@H](COCc2ccccc2)Oc2cc(N3CCC[C@@H]3CO)ccc2S1(=O)=O — lower, -6.61%
- CC(C)C[C@@H]1Cc2[nH][nH]c(=O)c2[C@H](CCc2ccccc2)O1 — lower, -16.3%
- COc1ccccc1CNC(=O)c1cc(-c2cc(Cl)ccc2C)n[nH]1 — higher, 0.345%
- CCc1nc2c(OCCOc3ccccc3)cccn2c1N(C)C(=O)c1ccccc1F — lower, -11.2%
- CCOC(=O)Cc1csc(NC(=O)CSc2ccc(Br)cc2)n1 — higher, -1.13%
- Cn1c(NCc2cccnc2)nc2cc(-c3ccc(F)cc3)sc2c1=O — higher, -3.07%
- COC(=O)[C@@]12C[C@@H](CC(=O)N3CCCCC3)C(=O)N(Cc3ccc4c(c3)OCO4)C1=CCC(C)(C)C2 — higher, 2.15%
- CC(C)C[C@H]1CNC(=S)N1C[C@H]1CCCN1C[C@H](Cc1ccc(O)cc1)N1C[C@H](Cc2ccc(O)cc2)N(CC2CCCCC2)C1=S — higher, 1.95%
- CC1(C(=O)NCc2ccc3c(c2)OCO3)CCN1C(=O)Cc1cccc2ccccc12 (stereo not drawn) — lower, -5.76%
- Cc1ccc(C(=O)N(CN2CCCC2=O)c2ccc(F)cc2)cc1 — lower, -5.15%
- CCn1c(C(C)NC(=O)c2ccc(C)cc2)n[nH]c1=S (stereo not drawn) — lower, -15.1%
- CCOc1ccc(NC(=O)c2cc(C)nc3ccccc23)cc1 — higher, -0.67%
- CCOc1ccc(NS(=O)(=O)c2ccc(C)c(C(N)=O)c2)cc1 — higher, 1.44%
- COc1ccc(NC(=O)C2(C)Cc3c(-c4cccc(NC(C)=O)c4)ccnc3O2)cc1OC (stereo not drawn) — lower, -12.3%
- CN(C)CCCn1c(=O)n(Cc2ccccc2)c(=O)c2c3c(sc21)CCCCC3 — higher, -1.79%
- CCCc1nc2sc3c(c2c(=O)n1NC(=O)CCCl)CCCC3 — lower, -16.7%
- CCN(CC)C(=O)C1=C(C)N(Cc2ccc(OC)cc2)C(=O)C(CC(=O)NCc2ccco2)C1 (stereo not drawn) — higher, 5.53%
- CC(C)c1cccc(C(C)C)c1Nc1cn[nH]c1 — higher, 3.35%
- O=S(=O)(NC1CCCCC1N1CCC(O)CC1)c1ccc(Cl)cc1 (stereo not drawn) — lower, -6.48%
- O=S(=O)(NC1CCCCC1N1CCCCC1)c1ccc(Cl)cc1 (stereo not drawn) — higher, 3.73%
- Cc1cc(O)ccc1-c1cc(C(=O)NCc2cc(C(F)(F)F)cc(C(F)(F)F)c2)[nH]n1 — higher, 3.49%
- C#CC(CCN1CCCCC1)(OC)c1ccccc1 (stereo not drawn) — lower, -7.33%
- CCCCCC(O)(CCN1CCCCC1)c1ccccc1 (stereo not drawn) — higher, -0.139%
- Cc1ccn(CC(=O)NC2CCCN(Cc3ccccc3F)C2)n1 (stereo not drawn) — higher, -1.67%

In the case of `COC(=O)c1sc(=S)n(-c2ccccc2)c1N`, the Potency is reported as 10 µM (active).
For `CCOC(=O)c1sc(=S)n(-c2cccc(OC)c2)c1N`, the Potency was 14.1 µM (active).
In the case of `CC1Cc2ccccc2N1C(=O)CSc1nnc(C2CC2)n1C` (stereo not drawn), the Potency is reported as 21.2 µM (active).
For `O=C1/C(=C\c2ccc([N+](=O)[O-])cc2)CS(=O)(=O)C/C1=C/c1ccc([N+](=O)[O-])cc1`, the Potency was 4.23 µM (active).
In the case of `CCS(=O)(=O)c1cc([N+](=O)[O-])c(Sc2ccccc2N)s1`, the Potency is reported as 23.8 µM (active).
`C/C(=N\Nc1cccc(C(=O)O)c1)c1ccc2c(c1)Nc1ccccc1S2` was tested, and the Potency was 26.7 µM (active).
With `O=C1C(Cl)=C(Oc2ccccc2)C(=O)c2ccccc21` the Potency was 1.68 µM (active).
In the case of `CN(C)c1ccnc2sc(C(=O)c3ccccc3)c(N)c12`, the Potency is reported as 29.9 µM (active).
`O=C1CCCCC1Sc1ccc(Cl)cc1[N+](=O)[O-]` (stereo not drawn) was tested, and the Potency was 4.74 µM (active).
For `CCOc1ccc(-n2c(N)c(C(=O)NCC3CCCO3)sc2=S)cc1` (stereo not drawn), the Potency was 23.8 µM (active).
`CCc1n[nH]c(=S)n1/N=C/c1c[nH]c2ccc(Br)cc12` was tested, and the Potency was 33.6 µM (active).
In the case of `CC1=C/C(=N\OS(=O)(=O)c2ccccc2)C=CC1=O`, the Potency is reported as 1.26 µM (active).
In the case of `C=CCOc1ccc(/C=C2\SC(=S)N(CCC(=O)O)C2=O)cc1`, the Potency is reported as 26.7 µM (active).
For `O=[N+]([O-])/C=C/c1ccc2c(ccn2Cc2ccccc2)c1`, the Potency was 3.36 µM (active).
`CCOC(=O)Cc1csc(NC(=O)CSc2nc(C)cc(=O)[nH]2)n1` was tested, and the Potency was 11.9 µM (active).
`CCN1CCC2(CC1)N=C(c1ccc(F)cc1)C(=S)N2C(=O)c1ccc(C)cc1` was tested, and the Potency was 15 µM (active).
With `CCOc1ccc2nc(NCCNC(=O)C(C)(C)C)c(C)cc2c1` the Potency was 26.7 µM (active).
With `CCn1c(=S)[nH]c2sc3c(c2c1=O)CCCCC3` the Potency was 23.8 µM (active).
For `CCN1CCN(C2CCCCC2NS(=O)(=O)c2ccc(Cl)cc2)CC1` (stereo not drawn), the Potency was 26.7 µM (active).
In the case of `CCCCCCC(O)(CCN1CCCCC1)c1ccccc1` (stereo not drawn), the Potency is reported as 29.9 µM (active).
